# Tested on: ACVR2B
# Settings: concentration: 1 μM, replicates: in singlicate; n = 1
# 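Note: KINOMEscan kinase panel screen.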
row,Compound,%Inh [%]
1,CCn1c(-c2ccccc2)nc2cnccc21 [SB-733416],15
2,CN1c2ccc(-c3ccc(C(N)=O)cc3)cc2-c2[nH]ncc2S1(=O)=O,16
3,CS(=O)(=O)CCNCc1nc(-c2ccc3ncnc(Nc4ccc(OCc5ccccc5)c(Cl)c4)c3c2)cs1.Cl [GW582764],0
4,COC(=O)c1cccc(NC(=O)NC2CCN(c3ccnc(Nc4ccc(OC)cc4)n3)C2)c1 (stereo not drawn) [GSK1379746],0
5,NS(=O)(=O)c1cccc(N/C=C2\C(=O)Nc3ccc(S(=O)(=O)Cc4c(Cl)cccc4Cl)cc32)c1 [GSK398099],0
6,CC(=O)c1cccc(NC(=O)NC2CCN(c3ccnc(Nc4ccc(F)cc4)n3)C2)c1 (stereo not drawn) [GSK1379710],13
7,O=C1NC(=O)C(c2ccc(Cl)cc2)=C1Nc1cccc(Cl)c1 [SB-317651],0
8,Cc1ccc(-c2nc(Nc3ccncc3)c3ccccc3n2)s1 [GSK189015],11
9,Cn1cnc2c(N)ncnc21 [SKF-97623],0
10,CNc1nc(-c2ccc3c(N)n[nH]c3c2)cc(N2C[C@@H](C(=O)NC3CCCCC3)OC[C@H]2C)n1 [GSK2375584],35
11,O=C(Nc1n[nH]c2nc(-c3ccco3)c(Br)cc12)C1CCN(Cc2ccccc2)C1.O=C(O)[C@H](O)[C@@H](O)C(=O)O (stereo not drawn) [SB-742034],0
12,COc1ccc(Nc2nccc(NCCNC(=O)Nc3cc(C)ccc3C)n2)cc1 [GSK1379899],6
13,CC(C)c1cc(-c2ccc3c(N)n[nH]c3c2)nc(N)n1 [GSK2250882],0
14,O=C(Nc1n[nH]c2nc(-c3cccs3)c(Br)cc12)C1CCCC1 [SB-743341],7
15,O=C1NC(=O)C(c2ccc(Cl)cc2)=C1Nc1ccc(O)cc1 [SB-340867],0
16,COc1ccc(Nc2nccc(N3CCC(NC(=O)C(C)c4ccc(Cl)cc4)CC3)n2)cc1 (stereo not drawn) [GSK1379812],0
17,CC(C)c1ccc(O)cc1Nc1ccnc2ccc(C(F)(F)F)cc12 [GW482059],0
18,CCn1c(-c2c(N)noc2C)nc2cnccc21 [SB-737856],0
19,COc1ccc(Nc2nccc(N3CCC(NC(=O)C(C)c4ccc(Cl)cc4)C3)n2)cc1 (stereo not drawn) [GSK1379735],0
20,O=c1cc(N2CCOCC2)nc2n(Cc3cccc(Cl)c3Cl)c3ccccc3n12 [GSK2299009],0
21,CC(=O)c1c(C)c2cnc(Nc3ccn(C)n3)nc2n(C2CCCC2)c1=O,0
22,Cc1nccc(-c2c(-c3ccc(F)cc3)ncn2CCCN2CCOCC2)n1.Cl [SB-282975],7
23,COc1ccc(CSc2nnc(-c3ccc4c(c3)CCO4)o2)cc1,0
24,Cc1ccc(NC(=O)Nc2ccc(Cl)cc2)cc1-c1ccc(C(=O)Nc2ccncc2)cc1 [GSK1398472],0
